About 83,000 compounds went through this panel and 20% of them were active in at least one assay; those are over-represented in the sample as a whole.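 Percent growth is the endpoint: 0 to 100 indicates growth inhibition (40 means 60% inhibition), 0 means no net growth, and negative values indicate cell death.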 Values without a mark were called inactive. Activity calls are given as the source filed them. Rule for the calls: active = growth percent below 10; inactive = the rest.

Some test systems named below: HCT-15 colon; HT29 colon; SNB-75 CNS; SNB-19 CNS; U251 CNS; PC-3 prostate; SK-MEL-5 melanoma; LOX IMVI melanoma; SK-MEL-28 melanoma; SK-MEL-2 melanoma; EKVX NSCLC; SN12C renal; UO-31 renal; TK-10 renal; ACHN renal; CAKI-1 renal; A498 renal; CCRF-CEM leukemia; MOLT-4 leukemia.
Holding throughout (assay): NCI-60 one-dose screen, 48 h (100 = growth as untreated, 0 = no growth, -100 = all killed)
Common to all, as to conditions: 10 µM unless noted

With `CCN(CC)CCOc1ccc2ccc(=O)oc2c1`, the growth is 104% in the test on HCT-15 colon; 102% in the test on HT29 colon; 107% with SNB-75 CNS; 98.5% with SNB-19 CNS; 101% in the test with U251 CNS; 21.3% in the test with PC-3 prostate. The growth is 102% in the test on SK-MEL-5 melanoma; 101% in the test with LOX IMVI melanoma; 99.6% in the test on SK-MEL-28 melanoma; 103% with SK-MEL-2 melanoma; 105% with EKVX NSCLC; 100% in the test on SN12C renal. Also, the growth is 82.9% in the test with UO-31 renal; 97.7% with TK-10 renal; 97% with ACHN renal; 90.9% with CAKI-1 renal; 98.5% in the test on A498 renal; 3.66% (active) in the test on CCRF-CEM leukemia. For the same compound, the growth with MOLT-4 leukemia was 4.48% (active).

As for `C1CCC(N2CN3c4nonc4N4CN(C5CCCCC5)CN5c6nonc6N(C2)C3C45)CC1` (stereo not given), the growth is 84.5% with HCT-15 colon; 105% in the test with HT29 colon; 88.7% with SNB-75 CNS; 102% in the test on SNB-19 CNS; 93.3% with U251 CNS; 87.9% in the test with PC-3 prostate. In addition, the growth with SK-MEL-5 melanoma is 93.5%; in the test with LOX IMVI melanoma, 98.9%; with SK-MEL-28 melanoma it was 101%; in the test on SK-MEL-2 melanoma, 102%; in the test on EKVX NSCLC it was 82.4%; in the test with SN12C renal, 92.4%. Moreover, the growth in the test on UO-31 renal is 71.9%; in the test on TK-10 renal it was 102%; with ACHN renal, 103%; in the test on CAKI-1 renal, 84.9%; in the test on A498 renal, 92.9%; with CCRF-CEM leukemia, 51%. In addition, the growth in the test on MOLT-4 leukemia was 91.8%.

`CC/C(=C(/c1ccc(O)cc1)c1ccc(OCCN2CCCCC2)cc1)c1ccc(OC)cc1`: the growth with HCT-15 colon was 20.1%; in the test with HT29 colon, 4.3% (active); in the test on SNB-75 CNS, 74.1%; with SNB-19 CNS, 94.7%; in the test on U251 CNS it was 8.72% (active); in the test on PC-3 prostate it was 79.4%. The growth with SK-MEL-5 melanoma was 88.6%; in the test on LOX IMVI melanoma, -40% (active); in the test on SK-MEL-28 melanoma it was 60.3%; in the test on SK-MEL-2 melanoma it was 97.4%; in the test on EKVX NSCLC, 87%; in the test with SN12C renal, 91.1%. Besides, the growth in the test on UO-31 renal is 70%; in the test on TK-10 renal, 86.6%; in the test on ACHN renal it was 91.3%; with CAKI-1 renal, 91.2%; in the test on A498 renal it was 83.2%; in the test on CCRF-CEM leukemia, 42.1%. In the test with MOLT-4 leukemia, the growth was 23%.

As to `CCN1CCN(CCNc2nccc(-c3c(-c4ccc(F)c(O)c4)nc4occn34)n2)S1(=O)=O`, the growth in the test on HCT-15 colon was 17.8%; in the test on HT29 colon it was 20.1%; with SNB-75 CNS, 83.5%; in the test on SNB-19 CNS it was 73.7%; in the test on U251 CNS, 45.7%; with PC-3 prostate, 13.7%. Also, the growth in the test with SK-MEL-5 melanoma was -22.7% (active); in the test with LOX IMVI melanoma it was 15.6%; with SK-MEL-2 melanoma it was 1.39% (active); in the test on EKVX NSCLC it was 47.9%; with SN12C renal, 33.9%; with UO-31 renal it was 4.38% (active). The growth was 44.9% in the test with TK-10 renal; 16.5% in the test on ACHN renal; 18.5% with CAKI-1 renal; 49.1% in the test with A498 renal; 9.35% (active) with CCRF-CEM leukemia; -9.69% (active) with MOLT-4 leukemia.

These data come from PubChem BioAssay (NCI).
